Measured values reported in PubChem BioAssay.
Active and inactive are the calls of the source.

Legend:
[1] = E. coli DRC41 culture turbidity changes, primary screen, E. coli filamentation inducer project, strain DRC41, OD650, 48 h (AID 1152);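 note: E. coli MC1000 strain DRC41 lacking acrAB efflux pump and sulA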; settings: E. coli DRC41 (acrAB sulA), higher = more signal, called active from +8 up or from −8 down
[2] = small-molecule binders of probe aLefty1, primary screen, biochemical, small-molecule microarray, 635/667 nm fluorescence (AID 1153); settings: higher = more signal;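 note: score merges spot fluorescence with signal-to-noise ratio from the scanned slide images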
[3] = PSAC antagonists in infected red cells, primary screen, cell-based, P. falciparum Indochina, OD700, 1 h (AID 1154); settings: P. falciparum Indochina infected RBC osmotic lysis, higher = more signal, called active from +8 up or from −8 down
[4] = PSAC antagonists in infected red cells, primary screen, cell-based, P. falciparum Indochina, OD700, 2 h (AID 1155);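 note: lysis reports solute entry through the parasite surface anion channel PSAC; channel blockers reduce lysis of infected cells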; settings: P. falciparum Indochina infected erythrocytes, osmotic lysis OD700; higher = more signal, called active from +8 up or from −8 down
[5] = osmotic lysis modulators in infected erythrocytes, primary screen, PSAC antagonist project, cell-based, P. falciparum Indochina, OD700, 3 h (AID 1156); settings: higher = more signal, called active from +8 up or from −8 down
[6] = PSAC antagonists in infected red cells, primary screen, cell-based, P. falciparum Indochina, OD700, 18 h (AID 1157); settings: P. falciparum Indochina infected erythrocytes, osmotic lysis OD700, 18 h; higher = more signal, called active from +8 up or from −8 down
[7] = modulators of S6 phosphorylation in cells, primary screen, cell-based, A549, cytoblot, luminescence, serum-stimulated (AID 1158); settings: A549 phospho-S6 cytoblot, 5 h, higher = more signal;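 note: serum-stimulated A549 lung adenocarcinoma cells; signal is phosphorylated S6 detected by cytoblot immunostaining with HRP secondary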
[8] = biological target: NADPH oxidase 2 (Homo sapiens) (UniProt P04839); assay: NOX2-dependent H2O2 signal modulators, primary screen, NOX inhibitor project, cell-based, HEK293-NOX2, PMA-stimulated, Amplex Red fluorescence (AID 1159); settings: 45 min, higher = more signal, called active from +8 up or from −8 down; note: test concentration not given here
Sequence of NADPH oxidase 2 (Homo sapiens) (P04839 whole entry, looked up): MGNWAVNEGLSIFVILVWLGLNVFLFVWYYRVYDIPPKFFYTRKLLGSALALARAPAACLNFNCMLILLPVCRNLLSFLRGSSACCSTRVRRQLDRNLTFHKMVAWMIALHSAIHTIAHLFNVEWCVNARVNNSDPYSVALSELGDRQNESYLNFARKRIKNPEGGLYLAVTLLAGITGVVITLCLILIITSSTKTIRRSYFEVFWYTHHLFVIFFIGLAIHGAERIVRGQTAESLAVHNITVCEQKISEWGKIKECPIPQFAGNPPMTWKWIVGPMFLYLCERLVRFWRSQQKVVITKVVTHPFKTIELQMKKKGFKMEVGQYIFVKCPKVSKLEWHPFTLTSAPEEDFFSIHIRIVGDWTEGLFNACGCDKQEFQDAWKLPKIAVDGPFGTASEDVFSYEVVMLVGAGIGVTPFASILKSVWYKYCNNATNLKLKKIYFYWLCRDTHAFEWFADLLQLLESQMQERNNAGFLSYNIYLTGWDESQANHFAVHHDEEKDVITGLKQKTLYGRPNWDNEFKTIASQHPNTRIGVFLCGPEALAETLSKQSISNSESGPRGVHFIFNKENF

[9] = biological target: NADPH oxidase 4 (Homo sapiens) (UniProt Q9NPH5); assay: NOX4-dependent H2O2 signal modulators, primary screen, NOX inhibitor project, cell-based, HEK293-NOX4, tetracycline-induced, Amplex Red fluorescence (AID 1160); settings: 45 min, higher = more signal, called active from +8 up or from −8 down
Sequence of NADPH oxidase 4 (Homo sapiens) (Q9NPH5 whole entry, looked up): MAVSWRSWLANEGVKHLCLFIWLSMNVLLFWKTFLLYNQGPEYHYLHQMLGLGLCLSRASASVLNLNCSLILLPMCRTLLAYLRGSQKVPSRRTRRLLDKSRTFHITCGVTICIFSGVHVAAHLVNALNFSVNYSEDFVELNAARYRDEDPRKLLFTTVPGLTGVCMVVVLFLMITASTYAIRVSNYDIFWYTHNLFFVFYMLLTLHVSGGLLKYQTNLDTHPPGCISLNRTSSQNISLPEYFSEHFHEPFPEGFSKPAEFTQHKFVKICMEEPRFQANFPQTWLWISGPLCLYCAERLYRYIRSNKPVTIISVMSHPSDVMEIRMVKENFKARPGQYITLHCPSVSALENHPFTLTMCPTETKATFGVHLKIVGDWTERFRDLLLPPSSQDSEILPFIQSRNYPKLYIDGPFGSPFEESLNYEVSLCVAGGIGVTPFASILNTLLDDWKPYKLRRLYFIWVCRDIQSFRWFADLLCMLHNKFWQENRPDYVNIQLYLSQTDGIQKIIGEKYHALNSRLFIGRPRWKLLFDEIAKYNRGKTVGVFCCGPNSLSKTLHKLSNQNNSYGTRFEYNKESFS

[10] = biological target: NADPH oxidase 5 (Homo sapiens) (UniProt Q96PH1); assay: NOX5-dependent H2O2 signal modulators, primary screen, NOX inhibitor project, cell-based, HEK293-NOX5, Amplex Red fluorescence (AID 1161); settings: HEK293-NOX5, ionomycin, 45 min, higher = more signal
Sequence of NADPH oxidase 5 (Homo sapiens) (Q96PH1 whole entry, looked up): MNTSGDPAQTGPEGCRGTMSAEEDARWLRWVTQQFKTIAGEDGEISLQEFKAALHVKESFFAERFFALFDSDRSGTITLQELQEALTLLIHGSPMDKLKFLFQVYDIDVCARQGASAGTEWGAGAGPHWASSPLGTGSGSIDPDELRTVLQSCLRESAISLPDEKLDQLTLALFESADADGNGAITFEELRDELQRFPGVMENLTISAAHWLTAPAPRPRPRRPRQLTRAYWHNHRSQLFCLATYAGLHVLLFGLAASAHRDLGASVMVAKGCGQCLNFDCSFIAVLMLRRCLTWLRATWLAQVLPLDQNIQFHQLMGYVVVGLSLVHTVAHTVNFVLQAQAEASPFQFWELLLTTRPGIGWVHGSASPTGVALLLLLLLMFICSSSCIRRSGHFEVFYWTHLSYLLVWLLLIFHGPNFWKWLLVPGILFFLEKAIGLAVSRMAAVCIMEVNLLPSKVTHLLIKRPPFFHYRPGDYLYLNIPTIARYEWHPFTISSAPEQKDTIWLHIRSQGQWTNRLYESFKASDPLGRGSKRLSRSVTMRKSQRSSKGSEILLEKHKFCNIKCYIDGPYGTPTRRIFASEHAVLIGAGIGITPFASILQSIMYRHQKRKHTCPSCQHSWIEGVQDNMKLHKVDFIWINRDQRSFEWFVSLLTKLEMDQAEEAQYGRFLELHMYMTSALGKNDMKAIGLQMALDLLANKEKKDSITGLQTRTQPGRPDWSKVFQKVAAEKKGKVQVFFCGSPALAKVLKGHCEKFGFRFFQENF

[11] = A549 cell viability effects, profiling panel, calcein-AM fluorescence, 48 h, basal (AID 1162); settings: higher = more signal; note: test concentration not given here
[12] = adipocyte viability effects, profiling panel, cell-based, 3T3-L1 adipocytes, calcein-AM fluorescence, 48 h, basal (AID 1163); settings: 3T3-L1 adipocytes viability, higher = more signal; note: test concentration not given here
[13] = HepG2 cell viability effects, profiling panel, calcein-AM fluorescence, 48 h, basal (AID 1164); settings: higher = more signal; note: test concentration not given here
[14] = MM1S cell viability effects, profiling panel, calcein-AM fluorescence, 48 h, basal (AID 1165); settings: higher = more signal;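 note: viability of MM1S multiple myeloma cells under basal unstimulated conditions; test concentration not given here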
[15] = basal RPMI8226 viability, no added stimulus, profiling panel, cell-based, calcein-AM fluorescence, 48 h, PK04 Diversity Set (AID 1166); settings: RPMI8226 myeloma viability, higher = more signal;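 note: cells grown under basal conditions without added stimulus; test concentration not given here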
[16] = basal HepG2 mitochondrial membrane potential changes, profiling panel, cell-based, JC-1 fluorescence, 24 h, 100 nL compound (AID 1167); settings: higher = more signal; note: test concentration not given here
[17] = basal 3T3-L1 adipocyte mitochondrial potential changes, profiling panel, cell-based, JC-1 fluorescence, 3T3-L1 adipocytes, 24 h, 100 nL compound (AID 1168); settings: JC-1 mitochondrial fluorescence, higher = more signal, called active from +8 up or from −8 down; note: test concentration not given here
[18] = basal RPMI8226 mitochondrial membrane potential changes, profiling panel, cell-based, JC-1 fluorescence, 24 h, 100 nL compound (AID 1169); settings: RPMI8226 myeloma, JC-1 mitochondrial potential fluorescence, higher = more signal; note: test concentration not given here
[19] = basal MM1S mitochondrial membrane potential changes, profiling panel, cell-based, JC-1 fluorescence, 24 h, 100 nL compound (AID 1170); settings: higher = more signal; note: test concentration not given here
[20] = A549 lung cancer cell viability effects, profiling panel, resazurin fluorescence, 24 h, PK04 Diversity Set (AID 1171); settings: higher = more signal, called active from +8 up or from −8 down; note: test concentration not given here

Structure (SMILES) | z-score [1] | composite z-score [2] | z-score [3] | z-score [4] | z-score [5] | z-score [6] | z-score [7] | z-score [8] | z-score [9] | z-score [10] | z-score [11] | z-score [12] | z-score [13] | z-score [14] | z-score [15] | z-score [16] | z-score [17] | z-score [18] | z-score [19] | z-score [20]
COc1ccc(-c2cnnc(CCCn3ccnc3-c3ccccc3)n2)cc1 | -0.249 (inactive) | -0.0576 | 26.2 (active) | 9.62 (active) | 0.886 (inactive) | 0.982 (inactive) | -0.714 | 1.27 (inactive) | -0.372 (inactive) | -1.2 | -0.98 | 1.02 | -1.28 | -1.82 | -2.55 | -1.5 | -0.876 (inactive) | -0.87 | -0.543 | -3.49 (inactive)
CCOC(=O)CCN1C(=O)[C@H]2[C@H]3[C@H](O)[C@H](O)CC(=NOCC(C)C)[C@@H]3CC[C@H]2C1=O | -0.214 (inactive) | -0.0051 | 6.67 (inactive) | 0.232 (inactive) | -0.0758 (inactive) | 0.134 (inactive) | -0.651 | 0.913 (inactive) | 0.783 (inactive) | 0.295 | -0.0819 | 0.472 | -0.194 | 0.268 | -0.706 | -1.05 | -0.717 (inactive) | 0.562 | 0.104 | -0.237 (inactive)
CCOC(=O)[C@H](CC(C)C)NC(=O)CCC1CC(OC(=O)NCCc2ccc(F)cc2)CC2(CCCC(COC(=O)NCc3cccc(C(F)(F)F)c3)O2)O1 (stereo not given in full) | 0.265 (inactive) | 0.0437 | 6.76 (inactive) | 0.968 (inactive) | 0.0716 (inactive) | 0.127 (inactive) | -0.276 | 0.61 (inactive) | 0.703 (inactive) | 0.401 | -0.366 | -0.289 | -0.581 | -3.37 | 0.277 | -0.471 | -0.512 (inactive) | 0.652 | -0.0831 | -0.209 (inactive)
CO[C@@H]1[C@H](O)CO[C@H]1C=Cc1ccccc1 | -0.0624 (inactive) | -0.0559 | 2.7 (inactive) | 0.178 (inactive) | 0.837 (inactive) | -0.0932 (inactive) | 0.722 | -0.403 (inactive) | -0.898 (inactive) | 1.23 | 0.998 | 1.12 | -0.0866 | 0.018 | -0.664 | 0.161 | -0.267 (inactive) | 0.337 | 0.859 | -0.587 (inactive)
COc1ccc(COC(=O)NN=C2C[C@@H](O)[C@@H](O)[C@@H]3[C@@H]4C(=O)N([C@@H](C)c5ccccc5)C(=O)[C@@H]4CC[C@H]23)cc1 | 0.486 (inactive) | 0.751 | 7.67 (inactive) | 0.805 (inactive) | -0.0805 (inactive) | 0.501 (inactive) | -0.34 | 0.947 (inactive) | 0.672 (inactive) | -0.419 | -0.0502 | 0.155 | -0.791 | 0.145 | -0.486 | -0.888 | -0.653 (inactive) | -0.0767 | 0.493 | 0.541 (inactive)
COC(=O)[C@H](C)NC(=O)CCC1CC(OC(=O)NCc2ccc3c(c2)OCO3)CC2(CCCC(COC(=O)NCCc3ccc(Cl)cc3)O2)O1 (stereo not given in full) | -0.51 (inactive) | -0.101 | 2.17 (inactive) | 0.223 (inactive) | 1.29 (inactive) | 0.272 (inactive) | 0.688 | 1.73 (inactive) | 0.148 (inactive) | 0.879 | -0.508 | 0.38 | -0.796 | -0.99 | -1.27 | 0.718 | -0.527 (inactive) | -0.342 | -0.864 | 1.02 (inactive)
CO[C@H]1C[C@@H]2C[C@H](O)CC(CC(=O)O[C@@H](C=CCC(C)C)C[C@@H]3CC[C@H](C)[C@@H](C1)O3)O2 | -0.55 (inactive) | -0.104 | 0.818 (inactive) | 0.41 (inactive) | 0.773 (inactive) | -0.0957 (inactive) | -0.254 | -1.17 (inactive) | 0.226 (inactive) | 1.2 | 0.366 | 0.128 | 0.341 | 0.283 | 0.624 | -0.427 | -0.975 (inactive) | 0.392 | -0.49 | -0.0031 (inactive)
COc1ccc(O[C@H]2C=C[C@@H](c3ccccc3)O[C@@H]2COC(=O)CCC(C)=NOC[C@@H](O)COCc2ccco2)cc1 | -1.45 (inactive) | -1.43 | 6.71 (inactive) | -1.05 (inactive) | 0.382 (inactive) | -2.06 (inactive) | 1.18 | -3.53 (inactive) | -0.876 (inactive) | -4.55 | 0.944 | 0.651 | 0.599 | -1.89 | 0.107 | -0.918 | 0.0665 (inactive) | -0.313 | -1.12 | 0.402 (inactive)
CC(C)=CCCC(C)=CCON=C1C[C@@H](O)[C@@H](O)[C@@H]2[C@@H]3C(=O)N(Cc4ccc5c(c4)OCO5)C(=O)[C@@H]3CC[C@H]12 | -0.171 (inactive) | -0.202 | 11.1 (active) | 1.73 (inactive) | 1.64 (inactive) | 0.844 (inactive) | -0.429 | -0.344 (inactive) | -2.35 (inactive) | -4.13 | -0.0007 | 0.0614 | -0.579 | -2.32 | -1.31 | -0.214 | -0.412 (inactive) | -0.655 | -0.488 | -0.0045 (inactive)
